Hit rate of the full screen: of about 5,500 compounds, about 2,000 (36%) were called active. Another 18% or so got no clear call; they are omitted. Rule as the data show it: active = normalized growth mostly below about 0.91 (no sharp cut-off); inconclusive = no clear call, values can overlap the other calls; inactive = mostly above about 0.92. The list shows a part of the results.
Assay: chemical genetic growth profiling, strain panel (AID 1159580);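 also: tested at 20 µM; growth read once vehicle control cultures reached saturation at 30 °C; 1 = growth at the plate median or of vehicle wells; lower values mean less growth of the strain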
Details: growth OD

Measured: normalized growth

CCOCN(C(=O)CCl)c1c(C)cccc1CC
inactive: S. cerevisiae deletion strains, locus YJR043C, strain POL32, active compounds read low 0.983 | S. cerevisiae deletion strains, locus YJR075W, strain HOC1, active compounds read low 0.993 | S. cerevisiae deletion strains, locus YKL009W, strain mrt4, active compounds read low 0.989 | S. cerevisiae deletion strains, locus YKL068W, active compounds read low 0.973 | S. cerevisiae deletion strains, locus YKL085W, strain MDH1 (second series), active compounds read low 0.991 | S. cerevisiae deletion strains, locus YKL085W, strain MDH1, active compounds read low 0.991 | S. cerevisiae deletion strains, locus YKL160W, strain elf1, active compounds read low 0.995 | S. cerevisiae deletion strains, locus YKL190W, strain CNB1, active compounds read low 0.983 | S. cerevisiae deletion strains, locus YKR001C, strain vps1, active compounds read low 0.986 | S. cerevisiae deletion strains, locus YKR026C, strain gcn3, active compounds read low 0.985 | S. cerevisiae deletion strains, locus YKR091W, strain srl3, active compounds read low 0.988 | S. cerevisiae deletion strains, locus YLL001W, strain dnm1, active compounds read low 0.989 | S. cerevisiae deletion strains, locus YLL026W, active compounds read low 0.991 | S. cerevisiae deletion strains, locus YLL041C, strain sdh2, active compounds read low 0.988 | S. cerevisiae deletion strains, locus YLR027C, strain aat2, active compounds read low 0.976 | S. cerevisiae deletion strains, locus YLR039C, strain RIC1, active compounds read low 0.994 | S. cerevisiae deletion strains, locus YLR058C, strain SHM2, active compounds read low 0.986 | S. cerevisiae deletion strains, locus YLR102C, strain apc9, active compounds read low 0.974 | S. cerevisiae deletion strains, locus YLR221C, strain rsa3, active compounds read low 0.981 | S. cerevisiae deletion strains, locus YLR258W, strain gsy2, active compounds read low 1.02 | S. cerevisiae deletion strains, locus YLR262C, strain YPT6 (second series), active compounds read low 0.969 | S. cerevisiae deletion strains, locus YLR262C, strain YPT6, active compounds read low 1.01 | S. cerevisiae deletion strains, locus YLR268W, strain sec22, active compounds read low 0.979 | S. cerevisiae deletion strains, locus YLR320W, strain mms22, active compounds read low 0.986 | S. cerevisiae deletion strains, locus YLR330W, strain CHS5, active compounds read low 0.977 | S. cerevisiae deletion strains, locus YLR342W, strain FKS1 (second series), active compounds read low 0.98 | S. cerevisiae deletion strains, locus YLR342W, strain FKS1, active compounds read low 0.978 | S. cerevisiae deletion strains, locus YLR357W, strain rsc2, active compounds read low 0.961 | S. cerevisiae deletion strains, locus YLR370C, strain arc18, active compounds read low 0.995 | S. cerevisiae deletion strains, locus YLR371W, strain rom2, active compounds read low 0.963 | S. cerevisiae deletion strains, locus YLR384C, strain iki3, active compounds read low 0.98 | S. cerevisiae deletion strains, locus YLR418C, strain cdc73, active compounds read low 1.03 | S. cerevisiae deletion strains, locus YML016C, strain PPZ1, active compounds read low 0.992 | S. cerevisiae deletion strains, locus YML032C, strain rad52, active compounds read low 0.969 | S. cerevisiae deletion strains, locus YML120C, strain ndi1, active compounds read low 0.99 | S. cerevisiae deletion strains, locus YML124C, strain tub3, active compounds read low 0.972 | S. cerevisiae deletion strains, locus YMR058W, strain fet3, active compounds read low 0.988 | S. cerevisiae deletion strains, locus YMR078C, strain ctf18, active compounds read low 0.959 | S. cerevisiae deletion strains, locus YMR125W, strain sto1, active compounds read low 0.988 | S. cerevisiae deletion strains, locus YMR129W, active compounds read low 0.982 | S. cerevisiae deletion strains, locus YMR205C, strain PFK2, active compounds read low 0.996 | S. cerevisiae deletion strains, locus YMR223W, strain ubp8, active compounds read low 0.984 | S. cerevisiae deletion strains, locus YMR231W, strain pep5, active compounds read low 0.981 | S. cerevisiae deletion strains, locus YMR263W, strain SAP30, active compounds read low 0.983 | S. cerevisiae deletion strains, locus YMR307W, strain GAS1, active compounds read low 1 | S. cerevisiae deletion strains, locus YNL067W, strain RPL9B, active compounds read low 0.995 | S. cerevisiae deletion strains, locus YNL071W, strain lat1, active compounds read low 0.989 | S. cerevisiae deletion strains, locus YNL128W, strain TEP1, active compounds read low 0.978 | S. cerevisiae deletion strains, locus YNL153C, strain GIM3, active compounds read low 1 | S. cerevisiae deletion strains, locus YNL209W, strain ssb2, active compounds read low 0.998 | S. cerevisiae deletion strains, locus YNL233W, strain BNI4, active compounds read low 0.996 | S. cerevisiae deletion strains, locus YNL248C, strain rpa49, active compounds read low 0.984 | S. cerevisiae deletion strains, locus YNL250W, strain rad50, active compounds read low 0.977 | S. cerevisiae deletion strains, locus YNL271C, strain bni1, active compounds read low 0.994 | S. cerevisiae deletion strains, locus YNL298W, strain CLA4, active compounds read low 0.968 | S. cerevisiae deletion strains, locus YNL307C, strain MCK1, active compounds read low 0.982 | S. cerevisiae deletion strains, locus YNL322C, strain KRE1 (second series), active compounds read low 0.98 | S. cerevisiae deletion strains, locus YNL322C, strain KRE1, active compounds read low 0.982 | S. cerevisiae deletion strains, locus YNR049C, strain mso1, active compounds read low 0.986 | S. cerevisiae deletion strains, locus YNR052C, strain pop2, active compounds read low 0.957 | S. cerevisiae deletion strains, locus YOL006C, strain TOP1, active compounds read low 1.02 | S. cerevisiae deletion strains, locus YOL012C, strain htz1 0.911 | S. cerevisiae deletion strains, locus YOL147C, strain pex11, active compounds read low 0.981 | S. cerevisiae deletion strains, locus YOR001W, strain rrp6, active compounds read low 0.969 | S. cerevisiae deletion strains, locus YOR061W, strain CKA2, active compounds read low 0.999 | S. cerevisiae deletion strains, locus YOR069W, strain VPS5, active compounds read low 0.987 | S. cerevisiae deletion strains, locus YOR070C, strain gyp1, active compounds read low 0.98 | S. cerevisiae deletion strains, locus YOR080W, strain dia2, active compounds read low 0.975 | S. cerevisiae deletion strains, locus YOR083W, strain WHI5, active compounds read low 1 | S. cerevisiae deletion strains, locus YOR106W, strain vam3, active compounds read low 1 | S. cerevisiae deletion strains, locus YOR136W, strain idh2, active compounds read low 0.98 | S. cerevisiae deletion strains, locus YOR144C, strain elg1, active compounds read low 0.961 | S. cerevisiae deletion strains, locus YOR184W, strain ser1, active compounds read low 0.986 | S. cerevisiae deletion strains, locus YOR265W, strain rbl2, active compounds read low 1 | S. cerevisiae deletion strains, locus YOR270C, strain vph1, active compounds read low 1.01 | S. cerevisiae deletion strains, locus YOR290C, strain snf2, active compounds read low 1 | S. cerevisiae deletion strains, locus YOR316C, strain cot1, active compounds read low 0.978 | S. cerevisiae deletion strains, locus YPL051W, strain arl3, active compounds read low 0.99 | S. cerevisiae deletion strains, locus YPL055C, strain LGE1, active compounds read low 1 | S. cerevisiae deletion strains, locus YPL078C, strain atp4, active compounds read low 0.985 | S. cerevisiae deletion strains, locus YPL106C, strain sse1, active compounds read low 1.01 | S. cerevisiae deletion strains, locus YPL240C, strain hsp82, active compounds read low 0.995 | S. cerevisiae deletion strains, locus YPL241C, strain CIN2, active compounds read low 0.99 | S. cerevisiae deletion strains, locus YPR119W, strain clb2, active compounds read low 0.964 | S. cerevisiae deletion strains, locus YPR141C, strain kar3, active compounds read low 0.987 | S. cerevisiae deletion strains, locus YPR163C, strain tif3, active compounds read low 0.958 | S. cerevisiae deletion strains, locus YPR167C, strain met16, active compounds read low 0.987 | S. cerevisiae deletion strains, strain wtn01, active compounds read low 0.967 | S. cerevisiae strains, strain wild type, active compounds read low 0.993

— PubChem BioAssay AID1159580 (chemical genetic matrix, 2015)
